Results filed as inconclusive are left out. Where a call stands in place of a potency, no number is given. The source made the active and inactive calls. The call rests on the fitted dose curve; in most records, active means well fitted inhibition curve with a large enough effect; inconclusive means small, poorly fitted or top-dose-only effect; inactive means flat fitted curve, though single readings scatter.
molecular target: Calcium and integrin-binding protein 1 (Homo sapiens) (UniProt Q99828); assay: Primary qHTS for Identification of Calcium Integrin Binding Protein 1 (CIB1) Competitor (AID 1508620); conditions: CIB1-GST / FITC-alphaIIb peptide fluorescence polarization; series mostly up to 57.7 µM;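 further: GST tagged CIB1 binding a fluorescein labelled alphaIIb integrin peptide tracer; top concentration of the series differs between compounds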
Sequence (Q99828 whole entry, looked up): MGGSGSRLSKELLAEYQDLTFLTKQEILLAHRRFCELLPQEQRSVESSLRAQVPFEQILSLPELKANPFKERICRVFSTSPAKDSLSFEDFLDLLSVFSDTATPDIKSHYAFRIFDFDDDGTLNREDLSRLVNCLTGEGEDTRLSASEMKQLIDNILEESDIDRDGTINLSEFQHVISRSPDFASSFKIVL
In short: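 CIB1-GST (1 uM final) and compound incubated 15 min at room temperature before adding FITC-alphaIIb peptide tracer (100 nM final). Competition for binding read by fluorescence polarization (ex 480, em 540) after another 15 min at room temperature.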

| SMILES | Potency | activity change, negative = inhibition |
| --- | --- | --- |
| CC(=O)O[C@H]1[C@H](OC(=O)C(C)C)[C@]2(C)OC3(CC[C@]2(C)[C@H]2CCC[C@]4(CO4)[C@]12C)COC(=O)C3 (some centres undefined) | inactive | – |
| CC1=CC(=O)CC(C)(C)C1/C=C/C(C)OC1OC(COC2OCC(O)C(O)C2O)C(O)C(O)C1O (centres undefined) | inactive | – |
| C=C1[C@H](OC(C)=O)[C@H]2[C@@H](OC(=O)c3ccccc3)[C@@H](C)C[C@]2(O)[C@@H](OC(C)=O)[C@H](C)/C=C/C(C)(C)C(=O)[C@H](OC(C)=O)[C@H]1OC(C)=O | inactive | – |
| CC1CCC2C(C)(C)[C@H](O)CC[C@]2(C)C12Cc1c(O)cc3c(c1O2)CN(C(CCC(=O)O)C(=O)O)C3=O (some centres undefined) | inactive | – |
| CC(=O)OC1CC(C(C)(C)O)OC2CCC3(C)OC4=C(C(=O)C=C5C(C)C(OC(C)=O)C6(C)C(C)OC546)C(O)C3C12C (centres undefined) | inactive | – |
| COC(=O)C1=C[C@@H](O)[C@@H](O)[C@H](O[C@@H]2O[C@H](CO)[C@@H](O)[C@H](O)[C@H]2OC(=O)/C=C/c2ccccc2)C1 | inactive | – |
| O=C(O)CCc1cccc(O)c1O[C@@H]1O[C@H](CO)[C@@H](O)[C@H](O)[C@H]1O | inactive | – |
| CC(C)C1C(OC(=O)/C=C/c2ccccc2)CC2(C)OC2CCC2(C)OC2C1O (centres undefined) | inactive | – |
| C=C1[C@H](OC(C)=O)[C@H]2[C@@H](OC(C)=O)C(C)C[C@]2(OC(C)=O)C(=O)[C@H](C)/C=C/C(C)(C)C(=O)[C@H](OC(=O)C(C)C)[C@H]1OC(C)=O (some centres undefined) | inactive | – |
| COc1cc(/C=C/C(=O)O[C@H]2[C@H](O)[C@@H](CO)O[C@@]2(CO)O[C@H]2O[C@H](CO)[C@@H](O)[C@H](O)[C@H]2O)cc(OC)c1O | inactive | – |
| CCCCCOC(=O)Nc1nc(=O)n(C2O[C@H](C)[C@@H](O)[C@H]2O)cc1F (some centres undefined) | inactive | – |
| COc1cc(C2Oc3c(OC)cc(CCCO)cc3C2CO)ccc1O (centres undefined) | inactive | – |
| C[C@@H]1O[C@@H](O[C@H]2[C@@H]3C=CO[C@@H](O[C@@H]4O[C@H](CO)[C@@H](O)[C@H](O)[C@H]4O)[C@@H]3[C@@]3(CO)O[C@@H]23)[C@H](O)[C@H](OC(=O)/C=C/c2ccc(O)c(O)c2)[C@H]1O | inactive | – |
| CC(C)c1ccc2c(c1)C(=O)CC1C(C)(C(=O)O)CCCC21C (centres undefined) | inactive | – |
| CC1(C)CC[C@]2(C(=O)O[C@@H]3O[C@H](CO[C@@H]4O[C@H](CO[C@@H]5O[C@H](CO)[C@H](O)[C@H](O)[C@H]5O)[C@@H](O)[C@H](O)[C@H]4O)[C@@H](O)[C@H](O[C@@H]4O[C@H](CO)[C@@H](O)[C@H](O)[C@H]4O)[C@H]3O)[C@H](O)C[C@]3(C)C(=CCC4[C@@]5(C)CC[C@H](O[C@@H]6OC[C@@H](O)[C@H](O)[C@H]6O)[C@@](C)(C(=O)O)C5CC[C@]43C)[C@@H]2C1 (some centres undefined) | – | 3.63% [at 12.4 µM] (inactive) |
| C/C=C1/[C@H](O[C@@H]2O[C@H](CO)[C@@H](O)[C@H](O)[C@H]2O)OC=C(C(=O)OC)[C@H]1CC(=O)OCCc1ccc(OC(=O)C[C@@H]2C(C(=O)OC)=CO[C@@H](O[C@@H]3O[C@H](CO)[C@@H](O)[C@H](O)[C@H]3O)/C2=C/C)cc1 | inactive | – |
| O=C1C(Cl)=C(N2CCOCC2)C(=O)N1c1ccc(Cl)c(Cl)c1 | inactive | – |
| CC(CC(C)O[C@@H]1O[C@H](CO)[C@@H](O)[C@H](O)[C@H]1O)OC(=O)/C=C/c1ccc(O)cc1 (some centres undefined) | inactive | – |
| CC1OC(O[C@@H]2[C@@H](O)[C@H](OC(=O)[C@]34CCC(C)(C)C[C@H]3C3=CCC5[C@@]6(C)CC[C@H](O[C@@H]7O[C@H](C(=O)O)[C@@H](O)[C@H](O[C@@H]8OC[C@@H](O)[C@H](O)[C@H]8O)[C@H]7O[C@@H]7O[C@H](CO)[C@H](O)[C@H](O)[C@H]7O)[C@@](C)(C=O)C6CC[C@@]5(C)[C@]3(C)C[C@H]4O)O[C@H](C)[C@@H]2OC2OC(C)C(OC3OCC(O)C(O)C3O)C(O)C2O)C(O)C(O)C1O (some centres undefined) | – | 3.33% [at 12.4 µM] (inactive) |
| O=C(O[C@@H]1O[C@H](CO)[C@@H](O)[C@H](O)[C@H]1O)c1ccccc1 | inactive | – |
| C[C@]1(C2CCCC2)Cc2cc(OCC(=O)O)c(Cl)c(Cl)c2C1=O | inactive | – |
| CC(C)(O)C1CCC2(C)CCCC(C)(O)C2C1 (centres undefined) | inactive | – |
| C[C@@H]1CC2OC(=O)C3=C2C(CCC3O)[C@@]12C[C@@H](c1ccoc1)OC2=O (some centres undefined) | inactive | – |
| C=C1C[C@]23C[C@H]1CC[C@H]2[C@]1(C)CC[C@H](O)[C@@](C)(C(=O)O)[C@H]1[C@@H]3C(=O)O | inactive | – |

Reference: PubChem BioAssay (NCATS)
